Assay outcomes (PubChem)
RORgamma inh: ROR gamma (mouse) transcription inhibition. Drosophila S2 Gal4-RORgamma UAS-luciferase reporter, 20 h. Potency, µM (highest dose often 53.6 µM), inactives show at the top dose activity change, negative = inhibition, usual class: inhibitors. 310,000 compounds, 5.4% hits; also: potency is read from the fitted curve at half-maximal effect; % is scaled to controls: 0 for no effect and ±100 for the full control effect; nearly all actives have a fitted effect of over 60% in size
Target sequence (P51450 whole entry, looked up, the tested form may be a part): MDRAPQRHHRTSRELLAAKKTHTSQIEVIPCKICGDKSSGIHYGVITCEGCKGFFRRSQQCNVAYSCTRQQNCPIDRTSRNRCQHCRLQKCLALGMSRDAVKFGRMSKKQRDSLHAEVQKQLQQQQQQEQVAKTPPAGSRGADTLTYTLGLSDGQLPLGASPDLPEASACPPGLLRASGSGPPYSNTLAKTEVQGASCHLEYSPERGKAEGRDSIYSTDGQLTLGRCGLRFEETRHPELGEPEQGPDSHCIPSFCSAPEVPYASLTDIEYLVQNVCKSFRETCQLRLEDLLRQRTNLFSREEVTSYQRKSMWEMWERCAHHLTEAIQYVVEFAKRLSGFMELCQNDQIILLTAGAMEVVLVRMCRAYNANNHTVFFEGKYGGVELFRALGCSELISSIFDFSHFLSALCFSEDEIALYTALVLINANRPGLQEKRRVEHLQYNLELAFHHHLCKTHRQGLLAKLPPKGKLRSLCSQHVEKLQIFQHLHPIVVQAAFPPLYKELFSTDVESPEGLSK
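ROR gamma transcriptional activity was tracked as Gal4-UAS luciferase output in stably transfected Drosophila Schneider cells, with compound added 1 hr before 700 uM copper sulfate induction and a 20 hr ambient-temperature incubation.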
CtBP-E1A blk: blocks the CtBP interaction with E1A; AlphaScreen GST-E1A/His-CtBP binding, 1536-well; hits give low values; activity change, % (no concentration beside the values); 340,000 compounds, 0.49% hits; in the data active = activity change below about -65%; inconclusive = mostly about -30% to -63%; also: % is scaled to controls: 0 for no effect and ±100 for the full control effect
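AlphaScreen with 125 nM GST-E1A and 125 nM His-CtBP (5X stocks) in Tris pH 8.0, 300 mM NaCl, BSA, Tween 20, TCEP. Compounds preincubated 2 h at 37 deg C, then glutathione donor/nickel acceptor beads added for 1 h at 37 deg C in dark.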
MBNL1 CUG block: inhibitors of human MBNL1 binding to CUG repeat RNA; Q9NR56; TR-FRET MBNL1-His/biotin-(CUG)12 binding, 665/545 ratio; Potency, µM (doses to about 57.5 µM), inactives show top-dose activity change, negative = inhibition, most hits filed as inhibitors; 280,000 compounds, 0.036% hits; active = well fitted inhibition curve with a large enough effect in the signal ratio, with a control signal flat, not every such curve was filed as active; inconclusive = small, poorly fitted or top-dose-only effect, or effect the other way, or a change in a side signal; inactive = no such curve, though single readings can be large or run the other way; the % refers to the signal ratio; also: potency is read from the fitted curve at half-maximal effect; % is scaled to controls: 0 for no effect and ±100 for the full control effect
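His-tagged MBNL1 binding to biotinylated (CUG)12 RNA was measured by TR-FRET using terbium anti-His antibody (0.055 ng/ul final) and streptavidin-XL665 (5 nM final). Compounds were titrated 92 nM to 58 uM; 60 min at room temperature.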
Six1-Eya2 inh: blocks human Six1 binding to Eya2; Q15475+O00167; AlphaScreen GST-Six1/His-Eya2 binding, biochemical; hits give low values; activity change, % (concentration not given with the values); 360,000 compounds, 0.56% hits; AID 651725; in the data active = activity change below about -65%; inconclusive = mostly about -30% to -63%; also: % is scaled to controls: 0 for no effect and ±100 for the full control effect
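Six1/Eya2 binding was read as AlphaScreen signal after compounds were pinned into GST-Six1 plus His-tagged Eya2 (5X stock 250/500 nM) in pH 8.0 Tris/NaCl/TCEP buffer, beads added, then incubated 1 h, 37 C, dark.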
CBFb-RUNX1 inh: blocks binding between human CBF-beta and RUNX1 | 230,000 tested, under 10 active | Potency, µM (doses to about 59.8 µM), for the others: top-dose activity, negative = inhibition, actives largely listed as inhibitors | AlphaScreen CBFb-His/RUNX1-biotin binding, biochemical | Q01196+Q13951; also: % of control where 0% means no effect
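Inhibition was taken as any reduction in AlphaScreen signal from the CBF-beta–RUNX1 pair (His and biotin tags, 30 nM each), measured after compound (15 min) and bead (90 min) incubations at room temperature.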
Gal4-VP16 FLuc: counter-screen for ROR gamma inhibitors: Gal4-VP16 reporter; Drosophila S2 Gal4-VP16 UAS-luciferase, luminescence, 20 h; Potency, µM (highest dose often 53.6 µM), for the others: top-dose activity, negative = inhibition, actives largely listed as inhibitors; 310,000 compounds, 3.5% hits; AID 2546;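 also: Gal4-VP16 expression switched on by copper sulfate through the metallothionein promoter; potency is read from the fitted curve at half-maximal effect; % is scaled to controls: 0 for no effect and ±100 for the full control effect; nearly all actives have a fitted effect of over 50% in size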
* hit, by the source's call; u = inconclusive; x = not tested or not shown; [ ] = remark or other dose. Hits are enriched below; roughly 5.5% of the tested compounds scored in any of these assays. Unless noted, calls follow the shape of the dose curve; as a rule, active = well fitted curve in the direction sought with a large enough effect; inconclusive = small, poorly fitted or top-dose-only effect, or another doubt; inactive = no such curve, though single readings can be large; an effect the other way counts as inactive or inconclusive.

SMILES	RORgamma inh	CtBP-E1A blk	MBNL1 CUG block	Six1-Eya2 inh	CBFb-RUNX1 inh	Gal4-VP16 FLuc
C/C(CC(=O)Nc1ccc(N(C)C)cc1)=N\NC(=O)c1ccccc1O	23%[1.91 µM]	-25	11%	-27	x	u
O=C(NC(=S)NNC(=O)c1cnccn1)c1ccc(F)cc1	-35%	x	6%	-92*	x	-6%
O=C(NCCc1ccccc1)C1C(=O)Nc2ccccc2C(=O)N1C1CCCCC1 (stereo unspecified)	x	1	x	-6	x	x
COc1ccc(N2CCC(CNC(=S)Nc3cccc(OC)c3)C2)cc1 (stereo unspecified)	3.2µM*	x	x	x	u	5.6µM*
COc1ccc(NC(=S)N2CCN(S(=O)(=O)c3ccc(F)cc3)CC2)cc1	-7%	-1	3%	-6	x	-8%
Cc1cc(C)cc(N=Cc2ccc([N+](=O)[O-])s2)c1	u	u	11%[11.5 µM]	u	6%	18µM*
C[C@H]1CN([C@@H](C)CO)C(=O)CCCn2nncc2CO[C@@H]1CN(C)C(=O)Nc1cccc2ccccc12	x	7	x	1	x	x
O=C(COC(=O)/C=C/c1ccc2c(c1)OCO2)NCc1ccc(F)cc1	x	-3	x	2	x	x
Cc1c(Cl)cccc1NC(=S)NCCc1ccc(F)cc1	4.5µM*	-14	1%	8	x	3.5µM*
Cc1cccc(NC2=NC(=S)N(c3ccc(C(=O)O)cc3)C23CCCCC3)c1	1%	-12	-5%	6	0%	-5%
COC(CNC(=O)CNC(=S)N(Cc1ccccc1)Cc1cccs1)OC	-4%	0	0%	9	-2%	0%
O=C(Nc1ccc(-c2nc3ccccc3s2)c(OC(=O)c2ccccc2)c1)c1ccccc1	1.3µM*	-5	x	8	13%	-20%
Cc1ccc(-c2cc(C(=O)N/N=C/C=C/c3ccccc3)n[nH]2)s1	4µM*	-16	-3%	-16	-6%	7.1µM*
COc1c(C)cccc1C(=O)NC(=S)Nc1ccccc1N1CCCC1	10µM*	u	1%	u	x	20µM*
Cc1ccc(C(=O)NC(=S)Nc2ccc(N3CCN(C(=O)c4ccco4)CC3)cc2)cc1	13µM*	-13	-2%	u	x	5.6µM*
CCS(=O)(=O)N1Cc2ccccc2CC1C(=O)Nc1nc2ccccc2s1 (stereo unspecified)	3.5µM*	-4	15%	-12	-1%	4.5µM*
Cc1ccc(S(=O)(=O)N/N=C/c2ccc(O)cc2O)cc1[N+](=O)[O-]	33%	-19	u	-14	4%	u
O=S(=O)(Nc1nc(-c2ccco2)c(-c2ccco2)s1)c1ccc(F)cc1F	x	-7	x	-17	x	x
CSc1ccc(CN2CCC(N3CCC(C(=O)NC4CC4)CC3)CC2)cc1	x	-19	x	-2	x	x
CCCCc1nc2cc(C(=O)NCc3cn(C)nc3C)ccc2o1	1µM*	-1	18%	1	x	0.063µM*
O=C(NCc1ccccc1Cl)C1CCC(CNc2nc(=S)[nH]c3ccccc23)CC1 (stereo unspecified)	-42%	-3	x	u	-1%	-4%
COC(=O)c1cccc(Nc2nc3ccccc3nc2C)c1	-27%	-7	9%	-12	7%	13µM*
CCCCCCCCCCCCCCCC[N+](C)(C)CC	-28%	5	x	7	x	-23%
O=S(=O)(Nc1ncccn1)c1cc(Cl)ccc1Cl	-19%	1	2%	7	x	1%
O=C(N/N=C/c1cccc(O)c1)c1ccc(NC(=O)C2CCCCC2)cc1	u	-8	0%	-3	x	-10%
SMILES	RORgamma inh	CtBP-E1A blk	MBNL1 CUG block	Six1-Eya2 inh	CBFb-RUNX1 inh	Gal4-VP16 FLuc
O=C1NC[C@@H](CCCCN2C[C@H](Cc3ccccc3)N(CCC3CCCCC3)C(=O)C2=O)N(CC2CCCCC2)C1=O	x	-4	x	8	x	x
COc1cc2c(cc1OC)C(=S)NC1(CCCC1)C2	2µM*	7	12%	-13	1%	14µM*
O=C1C=C(Nc2ccccc2C(=O)O)c2ccccc2C1=O	-42%	-29	u	-20	u	2%
O=C(Oc1cccc2cccnc12)c1ccco1	1.6µM*	u	1%	u	u	4µM*
N#Cc1c(-c2cccs2)cc(-c2cccs2)[nH]c1=O	-37%	9	12%	-8	17%	-10%
COc1ccc(-c2csc(C3=C(O)CN(C(C)C)C3=N)n2)cc1OC	-9%	-77*	10%	u	-5%	3%
COc1ccc(CN(Cc2cccn2C)S(=O)(=O)c2cccc(C(F)(F)F)c2)cc1	7%	0	-1%	-16	13%	2%
CC(=O)N1CC(C)Sc2ccc(S(=O)(=O)N3CCCCC3)cc21 (stereo unspecified)	7%	-6	0%	7	x	3%
COc1cccc(-c2nnc(N)o2)c1	18%	x	-6%	-5	13%	-2%
COc1ccc(C(=O)NC(=S)N2CCN(c3ccc([N+](=O)[O-])cc3)CC2)cc1	0.63µM*	-9	11%	-25	3%	0.89µM*
C#CCn1c(=NC(=O)c2ccc(S(=O)(=O)N3CCc4ccccc4C3)cc2)sc2cc(S(N)(=O)=O)ccc21	11µM*	-3	u	-7	19%	10µM*
C=CCN(CC=C)C(=S)NC(=O)c1ccc(OC)cc1	0.89µM*	-15	1%	13	1%	2.2µM*
O=C(N/N=C/C(Cl)=C/c1ccc([N+](=O)[O-])cc1)C(=O)Nc1cccc(C(=O)O)c1	0%	-92*	x	u	-4%	-7%
CNC(=S)NNC(=O)CSCc1c(Cl)cccc1Cl	11µM*	-1	-5%	3	-1%	20µM*
COCC(=O)N1CCC2(CC1)CCN(c1ccncc1)CC2	-3%	x	x	x	x	-4%
FC(F)(F)c1ccc(Cl)c(NC(=S)NC2CC2)c1	16µM*	-4	-4%	2	0%	18µM*
COC(/C(=N/O)c1ccc(Cl)cc1)c1ccccc1 (stereo unspecified)	5.6µM*	-23	0%	-1	x	4.5µM*
CSc1ccc(C(O)c2ncc(-c3cccc(F)c3)[nH]2)cc1 (stereo unspecified)	x	-11	x	-30	x	x
Cc1ccccc1N=C/C=C1\N(C)c2ccccc2C1(C)C	u	-11	12%	-5	x	13µM*
COc1ccc(NC(=O)N2CCCCC2c2cccnc2)cc1 (stereo unspecified)	30%	11	-7%	5	-11%	12%
O=C(Cc1csc(Nc2nc(=S)[nH]c3ccccc23)n1)N1CCN(c2cccc(C(F)(F)F)c2)CC1	0.63µM*	-1	1%	-10	-6%	7.1µM*
O=C(CSc1ccccn1)N/N=C/c1cc([N+](=O)[O-])ccc1O	2µM*	x	u	-88*	-24%	7.1µM*
